A selection: hits, their analogues and other compounds. The true share with any hit is near 14%.
HCMV antiviral – inhibitors of human cytomegalovirus. HFF cells, HCMV-luciferase reporter, 72 h; hits give low values. activity change, negative = inhibition, % at 57.5 µM. hit rate 4.5% among 410,000. AID 1259415; in the data active = activity change below about -60%; inconclusive = no clear call, values can overlap the other calls; inactive = above about -39%
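Inhibition of viral replication was scored as loss of reporter luminescence in HFFs infected with HCMV-luciferase (MOI 1 PFU/cell) for 72 h; compounds tested at 2 doses, normalized to buffer and Salinomycin controls.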
Pf growth 96h – inhibits malaria parasite growth, 96 h; hit rate 6.9% among 320,000; P. falciparum luciferase reporter growth, 96 h; Potency, µM (series often up to 28.7 µM), actives largely listed as inhibitors
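Cell-based qHTS: luciferase-tagged P. falciparum in erythrocytes (2% hematocrit, 0.05% parasitemia final) incubated with compounds for 96 hours, 37 C, 5% CO2; luciferase detection reagent then added and luminescence measured.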
Pf growth 48h – inhibits P. falciparum growth in the first generation, 48 h | P. falciparum luciferase growth in erythrocytes, 48 h | Potency, µM (highest dose often 28.7 µM), actives largely listed as inhibitors | hit rate 5.9% among 310,000 | AID 504832
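Parasite viability was followed by luminescence of a genomically integrated firefly luciferase. Cultures held 0.1% parasitemia at 2% hematocrit (final), incubated under 5% CO2 at 37 C.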
Sm TGR block – inhibitors of Schistosoma mansoni thioredoxin glutathione reductase; purified TGR, DTNB reduction, TNB absorbance 405 nm; Potency, µM (top dose mostly 114 µM), hits mostly inhibitors; hit rate 3% among 360,000; also: nearly all actives have a fitted effect of over 60% in size
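First, TGR (20 nM dispensed) and NADPH were mixed with compound. Second, a 15 min room-temperature incubation followed. Third, further NADPH and then DTNB were added to start the reaction. Finally, TNB absorbance was monitored kinetically.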
Giardia FBPA inh – inhibitors of Giardia lamblia fructose-1,6-bisphosphate aldolase; Potency, µM (series often up to 59.6 µM), usual class: inhibitors; AID 2451; A8B2U2; purified Giardia FBPA; hit rate 0.71% among 290,000; also: nearly all actives have a fitted effect of over 55% in size
Target sequence (A8B2U2 whole entry, looked up): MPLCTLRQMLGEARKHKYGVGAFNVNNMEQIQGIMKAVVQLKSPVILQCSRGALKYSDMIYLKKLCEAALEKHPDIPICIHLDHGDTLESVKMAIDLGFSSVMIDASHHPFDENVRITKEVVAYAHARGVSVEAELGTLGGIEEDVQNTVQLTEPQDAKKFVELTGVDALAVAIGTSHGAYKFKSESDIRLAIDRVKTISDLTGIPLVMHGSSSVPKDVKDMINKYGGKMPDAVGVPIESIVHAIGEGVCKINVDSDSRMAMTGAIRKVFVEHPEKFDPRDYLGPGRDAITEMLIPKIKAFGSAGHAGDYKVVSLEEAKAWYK
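Giardia FBPA (40 nM reagent) was preincubated 10 min at RT with compound (up to 57.5 uM final), then substrate plus GAPDH/TPI/NAD/arsenate coupling system with diaphorase/resazurin was added; resorufin fluorescence (525/598 nm) was read after 20 min.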
Hits are given with their value; - = inactive; ? = inconclusive; . = no result given; [ ] = dose if it differs, or a comment. Unless noted, calls follow the shape of the dose curve; as a rule, active = well fitted curve in the direction sought with a large enough effect; inconclusive = small, poorly fitted or top-dose-only effect, or another doubt; inactive = no such curve, though single readings can be large; an effect the other way counts as inactive or inconclusive.

SMILES | HCMV antiviral | Pf growth 96h | Pf growth 48h | Sm TGR block | Giardia FBPA inh
COc1ccc(-c2cc(C(=O)NCCc3ccc(OC)c(OC)c3)c3c(-c4ccc(F)cc4)[nH]nc3n2)cc1 | - | . | . | - | .
Cc1cc(C)nc(SCCS(=O)(=O)Cc2ccccc2)n1 | - | - | - | - | -
COc1cccc(CNC(=O)CN2CCCN(Cc3ccccc3)S2(=O)=O)c1 | - | . | . | - | .
CN1CCc2c(sc3c2C(=O)NC(c2ccco2)N3)C1 (centres undefined) | - | ? | - | - | ?
Cc1cc2c(cc1S(=O)(=O)NCc1ccccc1Cl)OCC(=O)N2 | - | . | . | - | .
COc1cccc(/C=N/Nc2cc(-n3nc(C)cc3-c3ccccc3)ncn2)c1O | -96.1 | - | 5.86µM | - | -
COc1ccc(C(OCC(O)CNCCc2ccc(S(N)(=O)=O)cc2)c2ccc(OC)cc2)cc1 (centres undefined) | - | 11.7µM | . | - | -
CC(C)[n+]1ccn(C2=C([O-])c3ccccc3C(=O)/C2=N\S(=O)(=O)c2ccccc2)c1 | -87.4 | ? | 6.57µM | 44.7µM | ?
Cc1sc2nc(C3CC3)nc(N3CCN(S(=O)(=O)c4ccc(F)cc4)CC3)c2c1C | - | - | 10µM | - | -
CCCCCN=C(N)N/N=C/c1c[nH]c2ccc(OC)cc12 | -100 | 3µM | 3µM | . | -
O=S(=O)(c1cccc(C(F)(F)F)c1)N1CCC(c2cc(-c3cccc4ccccc34)n[nH]2)CC1 | - | 10µM | ? | - | -
COC(=O)[C@H]1[C@H]2C[C@@H]3c4[nH]c5cc(OC)ccc5c4CCN3C[C@H]2C[C@@H](OC(=O)c2ccc(N)cc2)[C@@H]1OC | ? | 13µM | 12µM | ? | ?
CC[C@H](C)[C@@H](NC(=O)O[C@@H]1Cc2cc(Br)ccc2O[C@H]1c1cccc(OC)c1)C(=O)OC | . | . | . | . | -
CN1C(=O)c2ccccc2NC(=O)C1Cc1ccccc1 (centres undefined) | - | 11.7µM | - | - | -
Cc1ccccc1-c1nnc(CN2CCN(c3ccccn3)CC2)o1 | - | . | . | - | .
O=C(COC(=O)c1ccc([N+](=O)[O-])s1)Nc1ccccc1 | - | - | - | ? | -
O=C(COC(=O)c1ccccc1C(=O)c1ccccc1)NCCc1ccccc1 | - | ? | - | - | -
CN1CCN(C(=S)C(=O)Nc2ccc(Br)cc2)CC1 | - | -[5.75 µM] | - | . | 5µM
C[C@H]1CN([C@@H](C)CO)C(=O)CCCn2cc(nn2)CO[C@@H]1CN(C)C(=O)Nc1ccc(N2CCN(C)CC2)cc1 | - | . | . | . | .
CC1=C(C(=O)O)N2C(=O)C(NC(=O)C(N)C3=CCC=CC3)C2SC1 (centres undefined) | . | . | . | . | 7.9µM
CC(C)C(C(=O)NC1CCCCC1)N1C(=O)C(=O)c2ccccc21 (centres undefined) | - | . | . | . | .
C[C@@H](C(=O)Nc1ccc2ccccc2c1)[C@H]1C[C@]1(C)[C@H](NP(=O)(c1ccccc1)c1ccccc1)c1ccccc1 | . | 10.4µM | ? | - | -
COc1ccc(NC(=O)CSc2nccn2Cc2ccco2)cc1 | - | - | - | - | .
CCCCSc1nnc(-c2ccc(OC)cc2)n1C | - | 13µM | - | - | -
Cc1cccc(/C=C/C(=O)c2cc(Br)ccc(=O)c2O)c1 | -104.3 | . | ? | - | ?
SMILES | HCMV antiviral | Pf growth 96h | Pf growth 48h | Sm TGR block | Giardia FBPA inh
CCOC(=O)c1c(C)oc2nc(C)nc(N3CCN(c4ccccc4)CC3)c12 | ? | . | . | - | .
Cc1cc(C)c2nc(NC(=O)c3ccc(OCC4CCCO4)cc3)sc2c1 (centres undefined) | ? | ? | - | - | -
CNC(=S)N/N=C1\CC(c2ccccc2)Oc2ccccc21 (centres undefined) | ? | 6.6µM | 10µM | - | -
Cc1nn(CC(=O)N2CCN(c3ccccc3)CC2)c(=O)c2cc3cc(F)ccc3n12 | - | . | . | - | .
COc1ccccc1-c1nnc(NC(C)=O)s1 | - | 7.4µM | - | - | -
CN(CC(O)COc1ccc2ccccc2c1)C1CCCCC1 (centres undefined) | - | - | ? | - | ?
COCCCNC(=O)c1ccc(N2CCCC2)c(NS(=O)(=O)c2ccc(C)cc2)c1 | - | - | ? | - | -
C#C[C@@]1(O)CCC2C3CCC4=CC(=O)CCC4C3CC[C@@]21CC (some centres undefined) | . | . | . | . | -
CCN(CC(=O)Nc1ccc(NC(C)=O)cc1)C(=O)CCCOc1ccc(C(C)(C)C)cc1 | - | ? | ? | - | .
CC1CC(C)CN(S(=O)(=O)c2ccc3c(c2)CC(C)N3C(=O)C2CC2)C1 (centres undefined) | ? | ? | ? | - | -
CCCNC(=O)Cn1c(=O)/c(=C/c2ccc(-c3ccc([N+](=O)[O-])cc3)o2)s/c1=C\C(=O)C(C)(C)C | -95.7 | . | . | . | .
Nc1nc(Cl)nc(N(c2ccccc2)c2ccccc2)n1 | - | - | - | - | -
OCc1cn(-c2ccccc2)nc1-c1ccco1 | - | - | . | - | -
COc1ccc(C(=O)NCCN2CCCC2)cc1[N+](=O)[O-] | - | 2.6µM | ? | - | -
[Hg+][c]1ccccc1 | . | 3.4µM | 4.8µM | . | .
Cc1ccccc1 | . | ? | - | . | .
Cc1cccc2cc(/C=C/C(=O)c3ccco3)c(Cl)nc12 | - | - | ? | 7.94µM | -
Cc1coc2c(C)c3oc(=O)c(CCC(=O)N4CCC(C(=O)NCCCC(=O)O)(c5ccccc5)CC4)c(C)c3cc12 | - | 9.3µM | ? | - | .
CSc1oc(-c2ccccc2)nc1S(=O)(=O)c1ccc(F)cc1 | ? | . | - | - | -
O=C(Nc1cccc(S(=O)(=O)N2CCCC2)c1)c1ccc2c(=O)n3c(nc2c1)CCCCC3 | -66 | 5.2µM | ? | - | -
Cc1ccc(Nc2nc(-c3sc(NC(=O)c4ccco4)nc3C)cs2)cc1 | - | ? | 9.3µM | ? | -
C=C1C(=O)C23CCC4C(C)(C(=O)OC)CCCC4(C)C2CCC1(O)C3 (centres undefined) | -98.6 | . | . | . | .
CCCCS(=O)(=O)c1oc(-c2ccc(F)cc2)nc1S(=O)(=O)c1ccccc1 | -99 | . | . | - | .
COc1cc(C(=O)NCC(=O)NCC(c2ccco2)N2CCCCC2)cc(OC)c1OC (centres undefined) | - | 3.29µM | ? | - | .
O=c1cnc2cnc(Oc3ccccc3)nc2n1Cc1ccc(F)cc1 | . | . | . | . | -
C/C(CCc1oc2ccc(Br)cc2c1-c1ccc(C)o1)=N/O | - | ? | - | 39.8µM | -
CCn1c(SCC(=O)Nc2ccc(C)cc2)nnc1-c1ccc(O)cc1 | - | 2.6µM | ? | - | -
CC1CN(C(=O)CCc2cc(C(C)(C)C)c(O)c(C(C)(C)C)c2)CC(C)O1 (centres undefined) | - | 7.38µM | ? | - | -

Screening data deposited in PubChem by National Center for Advancing Translational Sciences (NCATS).
